Most compounds without a hit are left out; they make up all but 7.9% or so of the library.
SW480 rereplic – DNA re-replication induction in SW480 cells. AID 624297. actives 1.8% (n = 340,000). Potency, µM (top dose mostly 46.1 µM), most hits filed as activators. SW480 DNA re-replication, Hoechst DNA content imaging, 48 h; further: nearly all actives have a fitted effect of over 55% in size
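250 cells/well; 23 nL cpd via pin tool; 48 hr, 37 C, 5% CO2; Hoechst 40 min; imager read of total nuclear intensity, ex 405/em 500-530 nm.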
KB-3-1 cytotox – kills parental KB-3-1 adenocarcinoma cells; KB-3-1 viability, CellTiter-Glo ATP luminescence, 72 h; Potency, µM (series often up to 46.1 µM), usual class: cytotoxic; actives 1.4% (n = 400,000); AID 1347075; further: nearly all actives have a fitted effect of over 60% in size
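KB-3-1 parental drug-naive adenocarcinoma cells in DMEM/10% FBS, incubated 72 h at 37 C with pin-transferred compounds across a concentration series. Viability by CellTiter-Glo luminescence; concentration-response curves fitted after normalization.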
HT1080 IDH1KD tx – toxicity to HT-1080 IDH1 knockdown cells (counter line); HT-1080 IDH1 knockdown viability, ATP luminescence, 48 h; Potency, µM (series often up to 46.1 µM), usual class: cytotoxic; actives 2% (n = 360,000); AID 686971
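Cytotoxicity counter-line: IDH1KD HT-1080, 48 h, CellTiter-Glo. Curves classed by r2, magnitude and activity.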
HT1080NT lethal – kills 2HG-producing HT-1080-NT fibrosarcoma cells; HT-1080-NT fibrosarcoma viability, CellTiter-Glo ATP luminescence, 48 h; Potency, µM (series often up to 46.1 µM), usual class: cytotoxic; actives 1.6% (n = 360,000);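 further: NT is the 2HG producing partner of a matched IDH1 knockdown line; nearly all actives have a fitted effect of over 55% in size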
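HT-1080-NT; 750 cells/well; 5% FBS RPMI; 48 h compound, 37 degrees C; CellTiter-Glo luminescence; curve fitting and curve-class assignment.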
MCF10A rereplic – inducers of DNA re-replication in MCF 10A breast cells. MCF 10A DNA re-replication, Hoechst nuclear intensity, 48 h. Potency, µM (series often up to 46.1 µM), usual class: activators. actives 2.9% (n = 350,000); further: nearly all actives have a fitted effect of over 50% in size
KB-V1 MDR tox – KB-V1 MDR subline cytotoxicity. KB-V1 MDR cells viability, CellTiter-Glo, 72 h. AID 1347076. actives 3.4% (n = 400,000). Potency, µM (titrated, usually from 46.1 µM), usual class: cytotoxic; further: nearly all actives have a fitted effect of over 60% in size
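Cells of the MDR subline KB-V1 are plated, dosed with compound at multiple concentrations, and incubated 72 h at 37 degrees C; CellTiter-Glo is then added and luminescence read after 10 min.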
Large screens that a line does not name were inactive; ! = repeats disagree. The call rests on the fitted dose curve; in most records, active means well fitted curve in the direction sought with a large enough effect; inconclusive means small, poorly fitted or top-dose-only effect, or another doubt; inactive means no such curve, though single readings can be large; an effect the other way counts as inactive or inconclusive.

C/C=C(\C)C(=O)N[C@@H](c1ccccc1)[C@@H](O)C(=O)O[C@H]1C[C@@]2(O)[C@@H](OC(=O)c3ccccc3)C3[C@](C)(C(=O)[C@H](OC(C)=O)C(=C1C)C2(C)C)[C@H](O)C[C@H]1OC[C@@]31OC(C)=O (some centres undefined)	SW480 rereplic 1.5µM, KB-3-1 cytotox 0.0073µM, HT1080 IDH1KD tx 0.0052µM, HT1080NT lethal 0.046µM, MCF10A rereplic 0.23µM, KB-V1 MDR tox inconclusive
Cc1nnc(NC(=O)c2cccn(Cc3cccc([N+](=O)[O-])c3)c2=O)s1	none (no result: SW480 rereplic, HT1080 IDH1KD tx, HT1080NT lethal, MCF10A rereplic)
C[C@@H]1CN([C@H](C)CO)C(=O)c2c(c3ccccc3n2C)-c2ccccc2CO[C@H]1CN(C)Cc1ccc(-c2ccccc2)cc1	KB-3-1 cytotox inconclusive, HT1080 IDH1KD tx 16µM, HT1080NT lethal 21µM, KB-V1 MDR tox inconclusive (no result: SW480 rereplic, MCF10A rereplic)
CCOc1ccc(N2C(=O)/C(=C/c3ccco3)C(=O)NC2=S)cc1	SW480 rereplic inconclusive
Cc1cc(C)cc(N2C(=O)NC(=O)/C(=C\C=C\c3ccco3)C2=O)c1	SW480 rereplic inconclusive, KB-3-1 cytotox inconclusive, HT1080 IDH1KD tx inconclusive, HT1080NT lethal inconclusive, MCF10A rereplic 13µM, KB-V1 MDR tox 23µM
COc1ccc2[nH]c(C)c(CCNCc3cc(OC)c(OC)c(OC)c3)c2c1	KB-V1 MDR tox inconclusive
COc1ccc(CNC(=O)/C=C/c2ccc3[nH]cc(CCN(C)C)c3c2)cc1	SW480 rereplic 3.2µM
CCCOP(=O)(OCCC)C(Nc1ccc(C(C)C)cc1)c1ccc([N+](=O)[O-])cc1 (centres undefined)	SW480 rereplic 21µM, KB-3-1 cytotox inconclusive, HT1080 IDH1KD tx inconclusive, HT1080NT lethal inconclusive, MCF10A rereplic inconclusive, KB-V1 MDR tox 12µM
Cc1cc(C)cc(-n2c(/C=C/c3cccc(F)c3)nc3ccccc3c2=O)c1	KB-V1 MDR tox inconclusive (no result: SW480 rereplic, HT1080 IDH1KD tx, HT1080NT lethal, MCF10A rereplic)
O=c1[nH]c(=O)n(Cc2ccc(F)cc2)c(O)c1C=NCCCO	none
CCCC12CN3CC(C)(CN(C1)C3c1ccccn1)C2=O (centres undefined)	none (no result: SW480 rereplic, HT1080 IDH1KD tx, HT1080NT lethal, MCF10A rereplic)
O=c1c(C=NCCN2CCNCC2)c(O)n(C2CCCCC2)c(=O)n1C1CCCCC1	SW480 rereplic inconclusive, HT1080 IDH1KD tx inconclusive, HT1080NT lethal 20µM, MCF10A rereplic inconclusive, KB-V1 MDR tox inconclusive
Cc1ccc(N2C(=O)NC(=O)/C(=C/C=C/c3ccco3)C2=O)cc1	SW480 rereplic 16µM, KB-3-1 cytotox inconclusive, HT1080 IDH1KD tx 23µM, HT1080NT lethal inconclusive, MCF10A rereplic 9.2µM, KB-V1 MDR tox 18µM
COC1CC(C)C(OC)c2cc(O)cc(c2O)NC(=O)C(C)=CC=CC(C)C(OC(N)=O)C(C)=CC(C)C1OC (centres undefined)	SW480 rereplic 2.6µM, HT1080 IDH1KD tx 23µM, MCF10A rereplic 5.8µM
O=C(CSC1c2ccccc2-c2ccccc21)N/N=C/c1ccccc1O	SW480 rereplic inconclusive, KB-3-1 cytotox inconclusive, HT1080 IDH1KD tx inconclusive, HT1080NT lethal 4.5µM, MCF10A rereplic 2.1µM, KB-V1 MDR tox 5.2µM
Cc1cccnc1	none
N#CC1(N2CCCCC2)CCCCC1	none (no result: KB-3-1 cytotox, HT1080 IDH1KD tx, HT1080NT lethal, KB-V1 MDR tox)
O=C1CC(c2ccc(C(F)(F)F)cc2)c2c(c3ccccc3oc2=O)O1 (centres undefined)	none (no result: SW480 rereplic, HT1080 IDH1KD tx, HT1080NT lethal, MCF10A rereplic)
COc1cccc(CN(C)C[C@@H]2OCc3ccccc3-c3c(n(C)c4ccccc34)C(=O)N([C@@H](C)CO)C[C@H]2C)c1	KB-3-1 cytotox inconclusive, HT1080 IDH1KD tx inconclusive, HT1080NT lethal inconclusive (no result: SW480 rereplic, MCF10A rereplic)
O=C(Nc1ccc(Br)cc1)c1cc(Br)cc(Br)c1O	MCF10A rereplic inconclusive (no result: KB-3-1 cytotox, HT1080 IDH1KD tx, HT1080NT lethal, KB-V1 MDR tox)
O=[N+]([O-])c1ccc(Sc2nc3ccccc3o2)c([N+](=O)[O-])c1	SW480 rereplic 4.1µM, HT1080 IDH1KD tx 2.8µM, HT1080NT lethal 13µM, MCF10A rereplic 12µM, KB-V1 MDR tox inconclusive
COc1cccc(C(C)(O)c2nc(-c3cccc(F)c3)cs2)c1 (centres undefined)	HT1080NT lethal inconclusive (no result: SW480 rereplic, MCF10A rereplic)
COc1ccccc1N1CCN(CCc2c[nH]c3cc4c(cc23)OCO4)CC1	HT1080 IDH1KD tx inconclusive, KB-V1 MDR tox 18µM
CC1Cc2ccccc2N1Cc1cccc(S(=O)(=O)N(C)C)c1 (centres undefined)	MCF10A rereplic inconclusive
O=c1[nH]c(=O)n(Cc2ccc(F)cc2)c(O)c1/C=N/Nc1ccccc1	HT1080 IDH1KD tx 2.3µM, HT1080NT lethal 2.3µM
CCC(C)C(=O)N[C@@H](c1ccccc1)[C@@H](O)C(=O)O[C@H]1C[C@@]2(O)[C@@H](OC(=O)c3ccccc3)C3[C@](C)(C(=O)[C@H](OC(C)=O)C(=C1C)C2(C)C)[C@@H](O)C[C@H]1OC[C@@]31OC(C)=O (some centres undefined)	SW480 rereplic 1.6µM, KB-3-1 cytotox 0.0065µM, HT1080 IDH1KD tx inconclusive, HT1080NT lethal 0.18µM
CCOC(=O)c1ccc(NC(c2ccc(N(C)C)cc2)P(=O)(OC(C)C)OC(C)C)cc1 (centres undefined)	SW480 rereplic inconclusive, MCF10A rereplic inconclusive
CN1C[C@H](C(=O)N[C@]2(C)O[C@@]3(O)[C@@H]4CCCN4C(=O)[C@H](Cc4ccccc4)N3C2=O)CC2c3cccc4[nH]cc(c34)C[C@H]21 (some centres undefined)	SW480 rereplic 0.35µM!, HT1080 IDH1KD tx inconclusive, HT1080NT lethal inconclusive, MCF10A rereplic inconclusive
O=[N+]([O-])c1ccc(N2CC2)c([N+](=O)[O-])c1	KB-3-1 cytotox inconclusive, KB-V1 MDR tox inconclusive
Cn1c(O)c(C(=Nc2ccccc2)SCc2ccc(Cl)cc2)c(=O)n(C)c1=O	KB-3-1 cytotox inconclusive, HT1080 IDH1KD tx inconclusive, HT1080NT lethal inconclusive, MCF10A rereplic inconclusive, KB-V1 MDR tox 5.2µM
O=C(COc1ccccc1Cl)N1CCN(CCc2ccncc2)CC1	none (no result: SW480 rereplic, HT1080 IDH1KD tx, HT1080NT lethal, MCF10A rereplic)
CC(C)(O)C(Cl)(Cl)Cl	none (no result: KB-3-1 cytotox, HT1080 IDH1KD tx, HT1080NT lethal, KB-V1 MDR tox)
O=C1NC(=O)N(c2ccccc2)C(=O)/C1=C\C=C\c1ccccc1	SW480 rereplic 3.3µM, KB-3-1 cytotox inconclusive, HT1080 IDH1KD tx 5.2µM, HT1080NT lethal inconclusive, MCF10A rereplic 23µM, KB-V1 MDR tox inconclusive
N/C(=N\N=C/c1ccc(-c2ccc(O)c(C(=O)O)c2)o1)N[N+](=O)[O-]	KB-V1 MDR tox inconclusive
CCc1ccc(N2C(=O)NC(=O)/C(=C\C=C\c3ccco3)C2=O)cc1	SW480 rereplic 18µM, KB-3-1 cytotox inconclusive, MCF10A rereplic 23µM, KB-V1 MDR tox inconclusive
CC(C)c1ccc(N2C(=O)NC(=O)/C(=C/C=C/c3ccco3)C2=O)cc1	SW480 rereplic inconclusive, KB-3-1 cytotox 15µM, HT1080 IDH1KD tx inconclusive, MCF10A rereplic 6.5µM, KB-V1 MDR tox inconclusive
NCCNc1ccc([N+](=O)[O-])c2cccnc12	KB-3-1 cytotox inconclusive, MCF10A rereplic 0.65µM
O=C1NC(=O)N(Cc2ccc(F)cc2)C(=O)/C1=C\C=C\c1ccco1	SW480 rereplic 8.2µM, KB-3-1 cytotox inconclusive, HT1080 IDH1KD tx inconclusive, HT1080NT lethal 21µM, MCF10A rereplic 3.7µM, KB-V1 MDR tox inconclusive
